# ChEMBL document CHEMBL4513149, “CO-ADD screening of MMV (CH) - MMV compounds” (2021)
# Entries with a potency or affinity are not part of this list.
# Experiments:
# Klebsiella pneumoniae = conditions: Concentration 20 uM; ASSAY_TEST Inhibition of Bacterial Growth; detection method Absorption (OD600); MEDIA CAMHB; plate type 384well; NBS; CORNING #3640; time 18 hr
# Candida albicans = conditions: 20 µM
# Cryptococcus neoformans = conditions: Concentration 20 uM; ASSAY_TEST Inhibition of Fungal Growth; detection method Resazurin; Absorption (OD600-OD570); plate type 384well; NBS; CORNING #3640
SMILES,Inhibition (Klebsiella pneumoniae),Inhibition (Candida albicans),Inhibition (Cryptococcus neoformans)
CCCNC(=O)N1CCC2(CC1)CC(=O)c1cc(C)ccc1O2,17.38%,2.86%,-8.06%
CNC(=O)CNc1nc(-c2ccccn2)nc2scc(-c3ccccc3)c12,15.46%,0.88%,-5.07%
O=C(Nc1cccc(-c2ccc(NCCCN3CCCC3)nc2)c1)c1ccccc1,8.2%,3.22%,16.14%
CC(C(=O)N1CCCC1)N1CCN(S(=O)(=O)c2ccc(C(C)(C)C)cc2)CC1 (stereo not given),0.26%,2.42%,-10.06%
Cc1ccc2[nH]c3c(NCCN(C)C)ncnc3c2c1,16.4%,2.94%,-5.96%
COc1ccc(S(=O)(=O)Nc2ccc(CN3CCN(C(=O)c4cccc(C#N)c4)CC3)cc2)cc1,6.9%,1.12%,-8.14%
O=C(CCC1CCCCC1)Nc1cccc(-c2nnc(-c3ccco3)o2)c1,9.71%,5.6%,-12.99%
C[C@H](c1ccc2c(c1)CCCC2)N(C)c1ncc2c(N)nc(N)nc2n1,18.37%,3.88%,-9.74%
Cc1cc(OCC(=O)Nc2ccc(C(C)C)cc2)n(C)c(=O)c1C#N,-7.95%,4.91%,4.44%
Cc1ccc2cc(C3NC(=O)c4ccccc4N3)c(Cl)nc2c1 (stereo not given),19.35%,3.16%,-7.26%
